# Data as given in PubChem BioAssay AID1645852 (National Center for Advancing Translational Sciences (NCATS), 2021).
# Among all 1,200 compounds or so, about 160 (13%) were called active. Another 31% or so got no clear call; they are omitted. These entries were drawn from the full list. A number with no mark means an inactive call. Calls follow the shape of the dose curve; as a rule, active = well fitted inhibition curve with a large enough effect; inconclusive = small, poorly fitted or top-dose-only effect; inactive = no such curve, though single readings can be large or run the other way.
# Target: Inositol hexakisphosphate kinase 1 (Homo sapiens) (UniProt Q92551)
# Experiment: Confirmatory qHTS assay for small molecule inhibitors of Inositol hexaphosphate kinase 1 (IP6K1); also: nearly all actives have a fitted effect of over 65% in size
# Conditions: recombinant IP6K1 kinase, ADP-Glo luminescence, 2 h; series mostly up to 49 µM; activity change, negative = inhibition: at the top concentration
# Description: Assay Provider: Huijun Wei, M.S., Ph.D. School of Medicine, Johns Hopkins University, Baltimore, MD Inositol hexakisphosphate kinases (IP6Ks) catalyze pyrophosphorylation of inositol hexakisphosphate (IP6) into inositol 5-diphospho-1,2,3,4,6-pentakisphosphate (IP7), which is involved in numerous areas of cell physiology including glucose homeostasis, blood coagulation and neurological development. Inhibition of IP6Ks may be effective for the treatment of Type II diabetes, thrombosis, and psychiatric disorders. We performed a quantitative high throughput screen (qHTS) of 158,410 compounds for IP6K1 inhibitors using ankinase activity ADP-Glo Max assay. […] Medicinal chemistry SAR efforts in three chemical series identified potent IP6K1 inhibitors, which were further validated in an orthogonal LC-MS IP7 analysis.
# PROTOCOL TABLE SEQUENCE No. (e.g., 1, 2, 3, etc.); […] (e.g., Cells, Incubation, Reagent, etc.); VALUE and DESCRIPTION. 1. Reagent, 3 uL of 1.3 mM ATP and 130 uM IP6 mixture in assay buffer was dispensed to a white, 1536-well assay plate. 2. Compound, 23 nL of compounds of the top two doses (57.5 uM and 19.1 uM final concentration) of the libraries were dispensed into the mixture using the Kalypsis pintool. 3. Reagent, 1 uL of 2.4 uM IP6K1 was dispensed to the assay plates. 4. Incubation, 2 hr incubation at room temperature. 5. Reagent, 2 uL of ADP-Glo reagent was added to the wells. 6. Incubation, 1 hr incubation at room temperature. 7. Reagent, 4 uL or ADP-Glo substate was added to the wells. 8. Incubation, 45 min incubation at room temperature. 9. Detection, luminescence signal was detected using the ViewLux microplate imager (PerkinElmer).
# % is scaled to controls: 0 for no effect and ±100 for the full control effect; potency is read from the fitted curve at half-maximal effect.
# Chain of Inositol hexakisphosphate kinase 1 (Homo sapiens) (Q92551 whole entry, looked up): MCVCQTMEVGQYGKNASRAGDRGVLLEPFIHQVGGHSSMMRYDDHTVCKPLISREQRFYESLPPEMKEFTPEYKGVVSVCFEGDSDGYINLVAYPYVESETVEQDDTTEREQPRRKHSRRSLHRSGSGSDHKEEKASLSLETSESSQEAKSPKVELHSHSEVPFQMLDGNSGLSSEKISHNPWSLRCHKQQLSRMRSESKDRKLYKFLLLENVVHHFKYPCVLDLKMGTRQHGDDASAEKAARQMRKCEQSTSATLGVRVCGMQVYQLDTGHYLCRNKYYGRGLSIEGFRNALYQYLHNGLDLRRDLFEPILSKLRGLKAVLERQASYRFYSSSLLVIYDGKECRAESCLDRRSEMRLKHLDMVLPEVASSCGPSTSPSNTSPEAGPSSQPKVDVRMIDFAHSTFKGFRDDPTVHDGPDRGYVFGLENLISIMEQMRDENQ
SMILES,"activity change, negative = inhibition",Potency
CN(C)[C@@H]1C(=O)C(C(N)=O)=C(O)[C@@]2(O)C(=O)C3=C(O)c4c(O)ccc(Cl)c4[C@@H](O)[C@H]3C[C@@H]12,-16.3%,
CCCS(=O)(=O)c1ncc(Cl)c(C(=O)Nc2scc(-c3ccccc3)c2C(=O)OCC)n1,-6.72%,
CC(C)(C)OC(=O)N1CCC(c2c(C(=O)N3CCc4ccccc4C3)cnn2-c2ccc(F)cc2)CC1,4.4%,
CC1(C)CN(C(=O)c2ccc(-c3cccc4nc(NC(=O)C5CC5)nn34)cc2)C1,7.31%,
COc1ccccc1N1CCN(S(=O)(=O)CCNC(=O)COc2ccc(F)cc2)CC1,0.724%,
O=c1c2ccccc2n(Cc2cccc(Cl)c2)c(=O)n1Cc1ccccc1,-4.11%,
O=c1ncn(Cc2ccccc2)c2ccc(-c3ccoc3)nc12,-9.81%,
CC1=C(C(=O)Nc2ccccc2Cl)C(c2cccs2)n2ncnc2N1 (centres undefined),-29.2%,
O=c1cc(-c2cccnc2)oc2c(-c3ccccc3O)nccc12,-25.6%,
COc1ccc2ncc3c(-c4ccc(C)c(C)c4)nn(CC(=O)NC4CCCC4)c3c2c1,26.6%,
CCc1ccccc1N1CC(c2nc3ccccc3n2CCCCOc2ccccc2)CC1=O (centres undefined),-0.175%,
C#C[C@]1(O)CC[C@H]2[C@@H]3CCC4=C/C(=N/O)CC[C@@H]4[C@H]3CC[C@@]21CC,,1.84 µM (active)
Cc1cccc(C(=O)N2CCC3(CC2)CC(c2ccccc2)CN(C)C3)n1 (centres undefined),-16.6%,
Cc1ccc(-c2nnc3ccc(-c4ccoc4)nn23)nc1,0.0128% [at 92.2 µM],
CCOc1ncccc1C(=O)N1CCN(Cc2ccccc2)CC(O)C1 (centres undefined),-4.84%,
COc1c(C)cnc(CN(C)C(=O)C2CC(=O)N(C3CCCC3)C2)c1C (centres undefined),0.975%,
C(=C\c1ccccc1)/CN1CCN(c2nccc(-c3cccnc3)n2)CC1,-13.6%,

SMILES,"activity change, negative = inhibition",Potency
Cc1ccc(NC(=O)c2cc(S(=O)(=O)NCCC3=CCCCC3)ccc2F)cc1C,4.86%,
Cc1ccc2c(c1)N(CC(=O)NCCCN1CCCCC1)C(=O)c1cccnc1O2,-8.72%,
Cc1cc(C)c(/C=C2\C(=O)Nc3ccccc32)[nH]1,-5.46%,
CCOC(=O)c1ccc(CSc2nnc3cc(C)c4ccccc4n23)cc1,-13%,
COc1cc(NC(=O)Nc2cccc(CNC(=O)O[C@H]3CCOC3)c2)ccc1-c1cnco1,,8.2 µM (active)
Cc1ccc(-c2onc(C)c2C)cc1S(=O)(=O)Nc1ccccn1,-5.89%,
CCc1ccccc1N1C(=O)CN(S(=O)(=O)CC)CC1(C)C(=O)NC1CCCCC1 (centres undefined),22.6%,
CCOc1cccc2c1N[C@@H](c1ccc(C(=O)O)cc1)[C@H]1CC=C[C@@H]21,,20.6 µM (active)
Cc1ccc(-c2cc(C(=O)Oc3ccccc3Cl)no2)cc1C,30.1%,
COc1ccc(C2Cn3nnc(C(=O)N4CCN(C(=O)c5ccc(C)cc5C)CC4)c3CO2)cc1 (centres undefined),4.29%,
O=C(OCCN1CCOCC1)c1cccnc1Nc1cccc(C(F)(F)F)c1,-19.8%,
Cc1ccc(CNC(=O)CCc2c(C)nc3c(c(C)nn3-c3ccccc3)c2C)cc1,-6.31%,
CO[C@H]1C=CO[C@@]2(C)Oc3c(C)c(O)c4c(O)c(c(/C=N/N5CCN(C)CC5)c(O)c4c3C2=O)NC(=O)/C(C)=C\C=C[C@H](C)[C@H](O)[C@@H](C)[C@@H](O)[C@@H](C)[C@H](OC(C)=O)[C@@H]1C,-21.3%,
CCOC(=O)c1ccc(NC(=O)CCS(=O)(=O)c2ccc(C)cc2)cc1,-10.6%,
Cc1ccncc1C(=O)N1CCC2(CC1)CC(c1ccccc1)C(=O)N2C (centres undefined),-13.6%,
CCOC(=O)c1cc2c(=O)n3ccccc3nc2n(Cc2ccco2)c1=NC(=O)c1ccc(F)cc1,-13%,
CCOc1ccccc1NC(=O)C1CCCN(S(=O)(=O)c2cn(C)cn2)C1 (centres undefined),-14.5%,
